# Laboratory results as given in publication PMC7862700, “An all-to-all approach to the identification of sequence-specific readers for epigenetic DNA modifications on cytosine”.
# Columns and labels:
# Assay in all cases: DAPPL (digital affinity profiling via proximity ligation, sequencing); 10 mM Tris-HCl pH 7.5, 50 mM NaCl, 1 mM DTT, 4% glycerol, room temperature, 30 min; GST-TFs on glutathione beads, 16-mer random dsDNA library, 0.1% formaldehyde crosslink after washing; high values mean tight binding
# [1] = biological target: T1, FLI1 (Homo sapiens, UniProt Q01543 1-452); details: protein: recombinant; tags: N-terminal GST; dsDNA, one strand shown
# T1 sequence: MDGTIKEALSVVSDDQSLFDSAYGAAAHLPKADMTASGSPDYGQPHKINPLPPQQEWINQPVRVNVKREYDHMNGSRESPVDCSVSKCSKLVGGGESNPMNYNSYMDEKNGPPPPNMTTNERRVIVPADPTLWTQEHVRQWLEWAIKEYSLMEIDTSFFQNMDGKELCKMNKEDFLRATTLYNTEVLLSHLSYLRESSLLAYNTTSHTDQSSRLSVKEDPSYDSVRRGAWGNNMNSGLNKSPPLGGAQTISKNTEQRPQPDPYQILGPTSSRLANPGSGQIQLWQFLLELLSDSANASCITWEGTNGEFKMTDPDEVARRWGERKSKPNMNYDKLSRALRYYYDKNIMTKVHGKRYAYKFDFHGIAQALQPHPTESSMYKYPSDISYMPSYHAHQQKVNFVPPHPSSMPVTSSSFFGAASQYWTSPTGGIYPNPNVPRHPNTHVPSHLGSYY
# Method in brief: (§1)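 A tag-only sample was pooled with DNA-barcoded human transcription factors that had been expressed in yeast as GST fusions and captured on glutathione beads. The pools were incubated for 30 min at room temperature with 200 nmole of a random double-stranded 16-mer DNA library in Tris/NaCl/DTT/glycerol buffer, then washed, crosslinked with 0.1% formaldehyde, proximity-ligated (BsaI/T4 ligase, 1 h, 37 °C), PCR-amplified and sequenced on an Illumina NextSeq500. Binding signal is each hexamer's read frequency for a factor divided by its frequency for the tag-only sample.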
# [2] = biological target: T2, ELK1 (Homo sapiens, UniProt P19419 1-428); details: protein: recombinant; tags: N-terminal GST; dsDNA, one strand shown
# T2 sequence: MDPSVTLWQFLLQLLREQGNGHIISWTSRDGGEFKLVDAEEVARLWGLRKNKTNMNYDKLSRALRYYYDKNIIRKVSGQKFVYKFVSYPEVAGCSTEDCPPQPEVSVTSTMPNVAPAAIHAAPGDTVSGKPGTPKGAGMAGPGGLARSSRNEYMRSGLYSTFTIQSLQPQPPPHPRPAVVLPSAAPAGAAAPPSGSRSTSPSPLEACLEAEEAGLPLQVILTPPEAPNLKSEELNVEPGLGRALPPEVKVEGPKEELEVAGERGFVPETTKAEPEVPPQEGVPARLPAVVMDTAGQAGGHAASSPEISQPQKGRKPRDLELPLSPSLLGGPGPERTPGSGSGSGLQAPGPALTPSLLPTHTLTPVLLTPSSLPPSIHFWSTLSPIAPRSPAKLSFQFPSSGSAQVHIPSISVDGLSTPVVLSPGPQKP
# Method in brief: as §1
# [3] = biological target: T3, GABPA (Homo sapiens, UniProt Q06546 1-454); details: protein: recombinant; tags: N-terminal GST; dsDNA, one strand shown
# T3 sequence: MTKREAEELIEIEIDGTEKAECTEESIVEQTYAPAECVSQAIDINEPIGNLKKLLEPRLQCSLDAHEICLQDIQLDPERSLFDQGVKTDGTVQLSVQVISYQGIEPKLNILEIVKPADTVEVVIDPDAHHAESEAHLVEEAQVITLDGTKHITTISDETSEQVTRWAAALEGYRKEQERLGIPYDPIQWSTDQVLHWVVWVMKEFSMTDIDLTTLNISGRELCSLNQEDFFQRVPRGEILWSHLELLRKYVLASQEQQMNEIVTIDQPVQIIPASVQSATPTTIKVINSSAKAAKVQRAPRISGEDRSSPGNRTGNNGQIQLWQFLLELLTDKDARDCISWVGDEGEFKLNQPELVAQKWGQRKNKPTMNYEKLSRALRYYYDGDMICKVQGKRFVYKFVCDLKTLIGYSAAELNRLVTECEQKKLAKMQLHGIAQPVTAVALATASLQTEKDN
# Method in brief: as §1
# [4] = biological target: T4, ERG (Homo sapiens, UniProt P11308 1-479); details: protein: recombinant; tags: N-terminal GST; dsDNA, one strand shown
# T4 sequence: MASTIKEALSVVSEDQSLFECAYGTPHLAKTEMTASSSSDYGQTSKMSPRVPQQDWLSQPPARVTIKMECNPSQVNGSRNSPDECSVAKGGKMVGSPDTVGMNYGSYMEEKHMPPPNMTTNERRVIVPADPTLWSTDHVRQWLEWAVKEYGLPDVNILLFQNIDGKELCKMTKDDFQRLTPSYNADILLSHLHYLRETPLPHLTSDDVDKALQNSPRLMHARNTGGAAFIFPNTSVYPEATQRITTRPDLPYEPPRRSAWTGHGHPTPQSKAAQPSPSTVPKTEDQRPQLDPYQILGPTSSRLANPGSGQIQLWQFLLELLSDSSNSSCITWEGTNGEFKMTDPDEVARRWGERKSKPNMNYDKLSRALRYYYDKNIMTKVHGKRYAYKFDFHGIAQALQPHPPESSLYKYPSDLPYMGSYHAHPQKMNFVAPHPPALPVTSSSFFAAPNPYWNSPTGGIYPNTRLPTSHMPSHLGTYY
# Method in brief: as §1
# [5] = biological target: ELF1 (Homo sapiens, UniProt P32519 1-619); details: protein: recombinant; tags: N-terminal GST; dsDNA, one strand shown
# Method in brief: as §1
# [6] = biological target: T5, EHF (Homo sapiens, UniProt Q9NZC4 1-300); details: protein: recombinant; tags: N-terminal GST; dsDNA, one strand shown
# T5 sequence: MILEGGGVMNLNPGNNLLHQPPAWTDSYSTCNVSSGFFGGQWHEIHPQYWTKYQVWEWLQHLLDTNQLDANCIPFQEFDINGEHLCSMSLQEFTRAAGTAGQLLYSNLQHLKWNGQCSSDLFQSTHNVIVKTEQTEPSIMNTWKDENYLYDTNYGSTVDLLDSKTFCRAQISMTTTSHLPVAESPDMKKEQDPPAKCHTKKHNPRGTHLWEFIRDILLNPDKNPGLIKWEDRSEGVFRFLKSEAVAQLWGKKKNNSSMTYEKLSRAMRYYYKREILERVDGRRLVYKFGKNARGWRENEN
# Method in brief: as §1
# [7] = biological target: SPI1 (Homo sapiens, UniProt P17947 1-270); details: protein: recombinant; tags: N-terminal GST; dsDNA, one strand shown
# Method in brief: as §1
# [8] = biological target: SPIB (Homo sapiens, UniProt Q01892 1-262); details: protein: recombinant; tags: N-terminal GST; dsDNA, one strand shown
# Method in brief: as §1
# [9] = biological target: T6, ELK3 (Homo sapiens, UniProt P41970 1-407); details: protein: recombinant; tags: N-terminal GST; dsDNA, one strand shown
# T6 sequence: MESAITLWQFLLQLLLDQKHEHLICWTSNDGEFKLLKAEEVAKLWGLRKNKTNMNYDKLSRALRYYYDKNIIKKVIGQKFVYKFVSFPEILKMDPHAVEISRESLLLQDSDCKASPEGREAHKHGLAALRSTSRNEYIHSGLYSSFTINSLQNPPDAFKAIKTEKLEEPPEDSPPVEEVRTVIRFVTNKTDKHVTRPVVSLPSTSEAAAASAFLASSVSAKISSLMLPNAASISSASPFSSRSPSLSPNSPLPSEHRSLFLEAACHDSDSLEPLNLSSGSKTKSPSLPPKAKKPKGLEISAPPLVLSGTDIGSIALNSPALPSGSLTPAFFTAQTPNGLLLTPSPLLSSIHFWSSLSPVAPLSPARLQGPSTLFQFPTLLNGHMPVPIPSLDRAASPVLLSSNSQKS
# Method in brief: as §1
# [10] = biological target: T7, FEV (Homo sapiens, UniProt Q99581 1-238); details: protein: recombinant; tags: N-terminal GST; dsDNA, one strand shown
# T7 sequence: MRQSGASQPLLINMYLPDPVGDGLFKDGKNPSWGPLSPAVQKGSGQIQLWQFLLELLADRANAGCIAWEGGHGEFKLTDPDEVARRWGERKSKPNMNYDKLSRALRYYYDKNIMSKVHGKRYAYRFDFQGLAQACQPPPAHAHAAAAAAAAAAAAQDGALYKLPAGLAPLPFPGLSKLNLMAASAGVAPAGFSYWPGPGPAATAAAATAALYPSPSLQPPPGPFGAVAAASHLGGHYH
# Method in brief: as §1
# [11] = biological target: ETV5 (Homo sapiens, UniProt P41161 1-510); details: protein: recombinant; tags: N-terminal GST; dsDNA, one strand shown
# Method in brief: as §1
# [12] = biological target: HSF1 (Homo sapiens, UniProt Q00613 1-529); details: protein: recombinant; tags: N-terminal GST; chain copies: 3; dsDNA, one strand shown
# Method in brief: as §1
# [13] = biological target: T8, SPIC (Homo sapiens, UniProt Q8N5J4 1-248); details: protein: recombinant; tags: N-terminal GST; dsDNA, one strand shown
# T8 sequence: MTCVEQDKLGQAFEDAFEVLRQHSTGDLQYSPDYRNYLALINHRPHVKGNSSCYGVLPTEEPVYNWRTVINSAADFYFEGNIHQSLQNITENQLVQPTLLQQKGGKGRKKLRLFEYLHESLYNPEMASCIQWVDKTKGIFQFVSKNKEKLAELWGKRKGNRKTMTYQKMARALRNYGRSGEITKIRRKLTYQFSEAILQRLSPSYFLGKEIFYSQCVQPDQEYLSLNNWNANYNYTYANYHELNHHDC
# Method in brief: as §1
# [14] = biological target: ELF4 (Homo sapiens, UniProt Q99607 1-663); details: protein: recombinant; tags: N-terminal GST; dsDNA, one strand shown
# Method in brief: as §1
# [15] = biological target: T9, ELK4 (Homo sapiens, UniProt P28324-2 1-405); details: protein: recombinant; tags: N-terminal GST; dsDNA, one strand shown
# T9 sequence: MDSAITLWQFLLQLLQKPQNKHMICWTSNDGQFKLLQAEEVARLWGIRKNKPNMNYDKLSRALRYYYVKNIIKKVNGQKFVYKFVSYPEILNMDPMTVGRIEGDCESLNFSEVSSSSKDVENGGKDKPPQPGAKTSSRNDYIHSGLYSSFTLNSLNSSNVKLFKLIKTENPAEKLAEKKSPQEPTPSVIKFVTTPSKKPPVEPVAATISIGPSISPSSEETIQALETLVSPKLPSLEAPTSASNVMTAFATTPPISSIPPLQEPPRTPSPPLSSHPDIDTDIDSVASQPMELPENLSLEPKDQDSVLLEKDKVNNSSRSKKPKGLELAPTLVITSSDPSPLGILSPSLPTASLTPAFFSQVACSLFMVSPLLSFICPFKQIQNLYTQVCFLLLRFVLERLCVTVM
# Method in brief: as §1
# [16] = biological target: T10, ETV2 (Homo sapiens, UniProt O00321 1-342); details: protein: recombinant; tags: N-terminal GST; dsDNA, one strand shown
# T10 sequence: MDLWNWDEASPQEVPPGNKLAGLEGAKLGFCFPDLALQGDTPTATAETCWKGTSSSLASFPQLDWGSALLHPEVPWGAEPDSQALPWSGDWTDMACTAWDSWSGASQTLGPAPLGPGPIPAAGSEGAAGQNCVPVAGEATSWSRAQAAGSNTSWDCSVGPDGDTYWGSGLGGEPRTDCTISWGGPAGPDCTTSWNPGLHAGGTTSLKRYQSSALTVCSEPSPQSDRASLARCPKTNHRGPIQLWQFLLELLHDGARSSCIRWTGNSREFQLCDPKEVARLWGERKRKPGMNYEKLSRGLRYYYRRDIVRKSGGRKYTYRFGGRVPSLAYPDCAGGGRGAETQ
# Method in brief: as §1
# [17] = biological target: T11, ELF3 (Homo sapiens, UniProt P78545 1-371); details: protein: recombinant; tags: N-terminal GST; dsDNA, one strand shown
# T11 sequence: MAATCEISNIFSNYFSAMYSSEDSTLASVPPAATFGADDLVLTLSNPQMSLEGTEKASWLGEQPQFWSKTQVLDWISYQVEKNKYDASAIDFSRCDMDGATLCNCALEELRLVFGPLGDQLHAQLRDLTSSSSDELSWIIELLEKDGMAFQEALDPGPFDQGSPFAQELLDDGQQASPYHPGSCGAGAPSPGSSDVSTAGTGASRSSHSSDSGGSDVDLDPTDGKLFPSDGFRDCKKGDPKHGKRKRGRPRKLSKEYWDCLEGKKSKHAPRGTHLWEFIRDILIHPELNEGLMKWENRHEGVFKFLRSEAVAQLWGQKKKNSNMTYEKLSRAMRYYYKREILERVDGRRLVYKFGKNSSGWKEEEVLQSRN
# Method in brief: as §1
# [18] = biological target: CRX (Homo sapiens, UniProt O43186 1-299); details: protein: recombinant; tags: N-terminal GST; dsDNA, one strand shown
# Method in brief: as §1
# [19] = biological target: ETV1 (Homo sapiens, UniProt P50549 1-477); details: protein: recombinant; tags: N-terminal GST; dsDNA, one strand shown
# Method in brief: as §1
# Chain of ETV5 (P41161 whole entry): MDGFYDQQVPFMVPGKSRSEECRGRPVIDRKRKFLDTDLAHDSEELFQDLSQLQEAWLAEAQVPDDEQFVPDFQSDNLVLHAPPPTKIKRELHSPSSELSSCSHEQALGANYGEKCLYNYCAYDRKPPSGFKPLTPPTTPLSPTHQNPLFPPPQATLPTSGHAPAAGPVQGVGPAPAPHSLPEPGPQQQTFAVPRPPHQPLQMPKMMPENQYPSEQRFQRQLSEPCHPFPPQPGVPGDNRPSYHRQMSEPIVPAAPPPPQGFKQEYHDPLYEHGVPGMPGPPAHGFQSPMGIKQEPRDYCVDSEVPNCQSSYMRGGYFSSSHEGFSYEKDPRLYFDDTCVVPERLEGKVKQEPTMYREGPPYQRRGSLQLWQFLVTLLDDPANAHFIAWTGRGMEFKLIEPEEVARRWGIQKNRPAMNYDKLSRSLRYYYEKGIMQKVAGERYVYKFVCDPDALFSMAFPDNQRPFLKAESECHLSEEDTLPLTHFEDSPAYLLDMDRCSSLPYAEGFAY
# Chain of HSF1 (Q00613 whole entry): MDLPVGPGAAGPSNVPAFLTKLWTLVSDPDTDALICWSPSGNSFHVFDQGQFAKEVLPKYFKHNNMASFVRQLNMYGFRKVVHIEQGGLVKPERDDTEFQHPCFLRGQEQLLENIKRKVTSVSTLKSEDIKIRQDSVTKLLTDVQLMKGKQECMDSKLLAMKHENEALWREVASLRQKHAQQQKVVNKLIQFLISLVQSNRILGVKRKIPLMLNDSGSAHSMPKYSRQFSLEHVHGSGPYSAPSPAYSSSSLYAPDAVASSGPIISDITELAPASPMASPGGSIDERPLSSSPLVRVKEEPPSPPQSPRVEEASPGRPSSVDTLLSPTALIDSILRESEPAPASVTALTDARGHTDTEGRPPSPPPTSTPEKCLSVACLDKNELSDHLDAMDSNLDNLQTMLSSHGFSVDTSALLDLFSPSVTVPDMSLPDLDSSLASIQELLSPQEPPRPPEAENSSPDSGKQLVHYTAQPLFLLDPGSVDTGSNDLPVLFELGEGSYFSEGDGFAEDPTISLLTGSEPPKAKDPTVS
# Chain of SPIB (Q01892 whole entry): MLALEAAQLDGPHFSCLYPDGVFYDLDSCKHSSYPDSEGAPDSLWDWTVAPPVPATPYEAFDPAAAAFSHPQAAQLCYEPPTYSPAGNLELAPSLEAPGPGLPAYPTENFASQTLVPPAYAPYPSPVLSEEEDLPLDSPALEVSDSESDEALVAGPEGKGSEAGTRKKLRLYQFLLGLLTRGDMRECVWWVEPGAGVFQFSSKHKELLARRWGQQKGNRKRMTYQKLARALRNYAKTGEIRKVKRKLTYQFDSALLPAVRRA
# Chain of ETV1 (P50549 whole entry): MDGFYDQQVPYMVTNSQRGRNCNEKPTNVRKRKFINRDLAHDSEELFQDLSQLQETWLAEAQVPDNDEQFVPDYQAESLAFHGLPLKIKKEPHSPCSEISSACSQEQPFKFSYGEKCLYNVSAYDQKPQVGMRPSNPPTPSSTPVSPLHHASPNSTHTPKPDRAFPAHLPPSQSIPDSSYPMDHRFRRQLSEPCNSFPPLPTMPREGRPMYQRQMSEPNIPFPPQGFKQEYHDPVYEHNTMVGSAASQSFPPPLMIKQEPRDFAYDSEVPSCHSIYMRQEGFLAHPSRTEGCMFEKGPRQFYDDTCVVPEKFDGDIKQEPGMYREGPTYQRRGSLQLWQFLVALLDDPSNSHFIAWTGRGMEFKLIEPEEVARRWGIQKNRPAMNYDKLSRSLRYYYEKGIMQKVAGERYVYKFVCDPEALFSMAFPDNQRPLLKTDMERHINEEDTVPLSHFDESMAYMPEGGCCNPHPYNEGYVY
# Chain of CRX (O43186 whole entry): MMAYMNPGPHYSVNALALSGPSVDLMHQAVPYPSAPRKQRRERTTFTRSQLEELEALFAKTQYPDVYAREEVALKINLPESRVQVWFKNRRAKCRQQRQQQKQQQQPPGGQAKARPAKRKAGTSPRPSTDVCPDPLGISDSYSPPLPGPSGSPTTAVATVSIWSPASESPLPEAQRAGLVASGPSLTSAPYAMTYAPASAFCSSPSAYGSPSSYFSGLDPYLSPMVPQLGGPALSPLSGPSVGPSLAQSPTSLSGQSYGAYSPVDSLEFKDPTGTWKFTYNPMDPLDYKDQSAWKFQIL
# Chain of ELF1 (P32519 whole entry): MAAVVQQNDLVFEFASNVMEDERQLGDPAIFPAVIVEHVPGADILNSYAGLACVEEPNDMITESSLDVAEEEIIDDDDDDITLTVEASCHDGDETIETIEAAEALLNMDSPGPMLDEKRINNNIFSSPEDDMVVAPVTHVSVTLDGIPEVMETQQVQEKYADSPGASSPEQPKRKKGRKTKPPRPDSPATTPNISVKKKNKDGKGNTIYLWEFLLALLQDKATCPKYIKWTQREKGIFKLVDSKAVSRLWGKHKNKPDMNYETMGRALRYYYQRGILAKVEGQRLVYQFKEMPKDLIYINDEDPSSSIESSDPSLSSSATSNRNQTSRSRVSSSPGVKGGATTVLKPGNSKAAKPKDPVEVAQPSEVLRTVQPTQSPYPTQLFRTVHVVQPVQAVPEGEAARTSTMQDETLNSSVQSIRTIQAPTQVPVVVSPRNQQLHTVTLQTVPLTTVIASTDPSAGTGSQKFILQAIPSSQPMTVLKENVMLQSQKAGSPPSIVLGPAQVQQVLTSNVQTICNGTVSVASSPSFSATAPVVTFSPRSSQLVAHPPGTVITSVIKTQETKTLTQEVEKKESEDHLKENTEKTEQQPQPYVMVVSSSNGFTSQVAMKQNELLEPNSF
# Chain of ELF4 (Q99607 whole entry): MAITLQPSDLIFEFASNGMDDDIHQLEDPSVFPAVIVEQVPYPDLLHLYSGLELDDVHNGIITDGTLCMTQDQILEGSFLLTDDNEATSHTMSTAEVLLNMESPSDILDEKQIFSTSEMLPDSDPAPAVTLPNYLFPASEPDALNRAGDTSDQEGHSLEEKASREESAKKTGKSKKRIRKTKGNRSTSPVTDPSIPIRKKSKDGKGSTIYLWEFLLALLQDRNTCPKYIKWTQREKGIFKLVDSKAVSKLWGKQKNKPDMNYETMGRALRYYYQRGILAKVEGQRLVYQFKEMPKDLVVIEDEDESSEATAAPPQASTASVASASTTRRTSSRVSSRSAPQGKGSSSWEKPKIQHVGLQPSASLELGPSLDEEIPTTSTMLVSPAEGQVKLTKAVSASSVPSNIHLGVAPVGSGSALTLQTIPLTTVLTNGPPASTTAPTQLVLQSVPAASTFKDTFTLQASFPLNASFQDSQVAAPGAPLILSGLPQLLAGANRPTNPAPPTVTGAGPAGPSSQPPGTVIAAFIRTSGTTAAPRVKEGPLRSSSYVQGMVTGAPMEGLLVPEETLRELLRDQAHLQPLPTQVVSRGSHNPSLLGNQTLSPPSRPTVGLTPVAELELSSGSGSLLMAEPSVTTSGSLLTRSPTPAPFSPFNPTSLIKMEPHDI
sequence,measurement,setting,value
TGCTAA,binding signal,[1],"1.24 fold enrichment (6-mer frequency, TF over GST control)"
same,binding signal,[2],"1.37 fold enrichment (6-mer frequency, TF over GST control)"
same,binding signal,[3],"1.18 fold enrichment (6-mer frequency, TF over GST control)"
same,binding signal,[4],"1.23 fold enrichment (6-mer frequency, TF over GST control)"
same,binding signal,[5],"1.22 fold enrichment (6-mer frequency, TF over GST control)"
same,binding signal,[6],"1.27 fold enrichment (6-mer frequency, TF over GST control)"
same,binding signal,[7],"1.34 fold enrichment (6-mer frequency, TF over GST control)"
same,binding signal,[8],"1.28 fold enrichment (6-mer frequency, TF over GST control)"
same,binding signal,[9],"1.29 fold enrichment (6-mer frequency, TF over GST control)"
same,binding signal,[10],"1.29 fold enrichment (6-mer frequency, TF over GST control)"
same,binding signal,[11],"1.29 fold enrichment (6-mer frequency, TF over GST control)"
same,binding signal,[12],"1.32 fold enrichment (6-mer frequency, TF over GST control)"
same,binding signal,[13],"1.26 fold enrichment (6-mer frequency, TF over GST control)"
same,binding signal,[14],"1.28 fold enrichment (6-mer frequency, TF over GST control)"
same,binding signal,[15],"1.42 fold enrichment (6-mer frequency, TF over GST control)"
same,binding signal,[16],"1.24 fold enrichment (6-mer frequency, TF over GST control)"
same,binding signal,[17],"1.15 fold enrichment (6-mer frequency, TF over GST control)"
same,binding signal,[18],"1.8 fold enrichment (6-mer frequency, TF over GST control)"
same,binding signal,[19],"1.39 fold enrichment (6-mer frequency, TF over GST control)"
